Reference: PubChem BioAssay AID504339 (National Center for Advancing Translational Sciences (NCATS), 2011)
Among all 390,000 compounds or so, about 17,000 (4.4%) were called active. Inconclusive results (about 8%) are left out. Shown is part of a subset that was picked to be rich in actives. Values without a mark were called inactive. The call rests on the fitted dose curve; in most records, active means well fitted inhibition curve with a large enough effect; inconclusive means small, poorly fitted or top-dose-only effect; inactive means no such curve, though single readings can be large or run the other way.

Target: Lysine-specific demethylase 4A (Homo sapiens) (UniProt O75164)
Sequence (O75164 whole entry, looked up, the tested form may be a part): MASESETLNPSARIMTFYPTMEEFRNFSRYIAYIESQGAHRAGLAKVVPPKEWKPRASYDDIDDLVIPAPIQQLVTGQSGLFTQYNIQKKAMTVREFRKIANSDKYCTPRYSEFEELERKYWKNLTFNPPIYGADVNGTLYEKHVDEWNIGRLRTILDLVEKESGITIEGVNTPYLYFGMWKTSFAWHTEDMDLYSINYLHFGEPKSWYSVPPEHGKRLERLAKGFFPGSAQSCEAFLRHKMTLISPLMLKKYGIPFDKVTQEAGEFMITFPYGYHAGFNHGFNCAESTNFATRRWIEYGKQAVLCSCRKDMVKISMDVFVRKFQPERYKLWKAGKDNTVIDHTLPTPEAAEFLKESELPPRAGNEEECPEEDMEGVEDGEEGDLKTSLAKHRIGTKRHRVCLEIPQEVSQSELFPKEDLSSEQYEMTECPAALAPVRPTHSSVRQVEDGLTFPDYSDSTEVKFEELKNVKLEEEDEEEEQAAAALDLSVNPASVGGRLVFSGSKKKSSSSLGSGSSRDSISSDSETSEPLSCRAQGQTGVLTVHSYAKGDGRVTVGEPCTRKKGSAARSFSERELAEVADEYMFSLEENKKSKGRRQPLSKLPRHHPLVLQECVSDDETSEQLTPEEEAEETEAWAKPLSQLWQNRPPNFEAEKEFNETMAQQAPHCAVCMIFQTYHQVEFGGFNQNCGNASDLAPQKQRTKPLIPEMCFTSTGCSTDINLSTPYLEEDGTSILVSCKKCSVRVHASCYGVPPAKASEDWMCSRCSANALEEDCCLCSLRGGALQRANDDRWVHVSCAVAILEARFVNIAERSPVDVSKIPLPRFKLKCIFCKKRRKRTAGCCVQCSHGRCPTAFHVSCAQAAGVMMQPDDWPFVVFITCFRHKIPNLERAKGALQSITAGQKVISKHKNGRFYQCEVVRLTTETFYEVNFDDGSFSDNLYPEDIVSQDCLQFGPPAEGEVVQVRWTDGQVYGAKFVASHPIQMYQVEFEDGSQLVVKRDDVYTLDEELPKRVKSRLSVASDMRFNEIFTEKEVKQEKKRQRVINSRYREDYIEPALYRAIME
Assay: qHTS Assay for Inhibitors of JMJD2A-Tudor Domain; further: nearly all actives have a fitted effect of over 50% in size
Settings: AlphaScreen JMJD2A-Tudor / H3K4me3 peptide binding; series mostly up to 114 µM; activity change, negative = inhibition: at the top concentration
On the % scale 0 is the no-effect control and ±100 the full control effect; potency means the concentration at half of the fitted maximal effect.

| Structure (SMILES) | activity change, negative = inhibition [%] | Potency |
| --- | --- | --- |
| CC(=O)c1ccc(NC(=O)C2CCN(S(=O)(=O)c3c(C)noc3/C=C/c3ccc(C)cc3)CC2)cc1 | -16.6 |  |
| Cc1cc(N2CCN(c3cccc(C(F)(F)F)c3)CC2)n2nc(-c3ccccc3)nc2n1 | -27 |  |
| O=C(Nc1ccc2nc(SCCOc3ccccc3)sc2c1)c1ccco1 | -11.9 |  |
| Oc1c(C=Nc2cccc3nsnc23)ccc2ccccc12 |  | 89.1 µM (active) |
| Cc1ccc2c(=O)c(C(=O)c3ccc(F)cc3)cn(CC(=O)NC3CCCCC3)c2n1 | -17.2 |  |
| CC1CCC(N2CC(=O)N(CCC3=CCCCC3)C(c3ccc(F)cc3)C2=O)CC1 (centres undefined) | 7.65 |  |
| COc1ccc(C(C(=O)NC(C)(C)C)N(Cc2ccc(F)cc2)C(=O)CCC(=O)Nc2cc(C)on2)cc1 (centres undefined) | -19.1 |  |
| CN(CC#CCC(c1ccccc1)c1ccccc1)C(C)(C)C | -24.1 |  |
| CCOC(=O)c1cnc(SCC(=O)Nc2ccccc2C(=O)OC)nc1N | -14.7 |  |
| CCN(CCCNC(=O)c1cc2c(=O)n(CC)c3ccccc3c2s1)Cc1ccccc1 | -17.2 |  |
| CCOc1ccc(NC(=O)C(CC(C)C)N2Cc3ccccc3C2=O)cc1 (centres undefined) | 0 |  |
| Cc1ccc(NC(=O)CN2C(=O)CC(C)Sc3ccccc32)c(C)c1 (centres undefined) | -13.1 |  |
| COc1ccc(S(=O)(=O)c2c(Nc3ccc(C)cc3)sc(C(=O)c3ccc(C)cc3)c2N)cc1 | -18.2 |  |
| Cc1cc(OCCCN2CCN(Cc3ccccc3)CC2)ccc1[N+](=O)[O-] |  | 10 µM (active) |
| CCCOc1ccc(NC(=O)CC2C(=O)N(c3ccccc3)C(=O)N2Cc2ccco2)cc1 (centres undefined) | -19.7 |  |
| Cc1ccccc1CCNC(=O)C1CCN(c2nc3ccccc3nc2C(F)(F)F)CC1 | -6.17 |  |
| Cn1c(CC2Sc3ccccc3NC2=O)nnc1SCC(=O)c1ccc(Cl)cc1 (centres undefined) |  | 25.1 µM (active) |
| CNC(=O)N1c2ccccc2C=Cc2ccccc21 | -7.21 |  |
| COc1cccc(-c2cc(C(=O)Nc3ccc(C)cc3)[nH]n2)c1 | -15.5 |  |
| O=C1CC(c2nnc(Cc3ccc(Cl)cc3)o2)CN1c1ccccc1 (centres undefined) | -16.1 |  |
| CCOc1cc(C2c3c(-c4ccc(Br)cc4)n[nH]c3C(=O)N2c2ccc(Cl)cc2)ccc1O (centres undefined) | -21 |  |
| CCCNC(=O)C(CC)n1nc(CC)n2c(cc3oc(C)cc32)c1=O (centres undefined) | -4 |  |
| CCCNC(=O)c1ccc(Cn2c(SCC(N)=O)nc3ccccc3c2=O)cc1 | -18.5 |  |
| Cc1ccc2c(Cl)c(C(=O)NCCCn3ccnc3)sc2c1 | -35.4 |  |
| Cc1csc(NC(=O)CN2CCCCCC2)n1 |  | 1.58 µM (active) |

| Structure (SMILES) | activity change, negative = inhibition [%] | Potency |
| --- | --- | --- |
| Cc1cc(NC(=O)CC(C)C)cc(-c2nc3ncccc3o2)c1O | -10.4 |  |
| COC(=O)c1cc2occc2n1Cc1nc(-c2ccc(C)cc2)oc1C | -13.8 |  |
| CCCCOc1ccc(C(C)(O)CCN2CCOCC2)cc1 (centres undefined) | -11.1 |  |
| CCCc1cc(=O)oc2c(C)c(O)c(CN3CCCCC3)cc12 | -15.6 |  |
| O=C(NCCCNCc1ccccc1)c1ccc(/C=N/O)nc1 |  | 7.94 µM (active) |
| CSc1nc(C)cc(SC(C(C)=O)C(=O)Nc2ccccc2)n1 (centres undefined) |  | 56.2 µM (active) |
| NC(=O)c1c(Nc2nc3c(F)cccc3s2)sc2c1CCCC2 | -32.5 |  |
| CCN(CC)c1ccc(C2C(C(N)=O)=C(C)Nc3nc(SCc4ccccc4)nn32)cc1 (centres undefined) | -2.39 |  |
| CC(=O)N1CCc2c(sc(NC(=O)CCS(=O)(=O)c3ccccc3)c2C#N)C1 | -9.72 |  |
| O=S(=O)(NCCS(=O)(=O)N1CCN(c2ccccc2)CC1)c1ccc(Cl)cc1 | -10.5 |  |
| CCCCN(C)CCCNC(=O)CN1N=C(c2ccc(OC)cc2)CCC1=O | -2.24 |  |
| CCCCN1C(=O)CCC(C(=O)O)C1c1ccc(OC)cc1 (centres undefined) |  | 89.1 µM (active) |
| O=C(CSc1ncn[nH]1)Nc1nsc(-c2ccccc2)n1 | -12.6 |  |
| COc1ccc(-c2c(-c3cc(OC)cc(OC)c3)n(C)c3ccc(-c4ccn[nH]4)cc23)cc1 |  | 22.4 µM (active) |
| COc1ccc(C(=O)CSc2nccc(=O)[nH]2)cc1 | -14.8 |  |
| Cc1ccc2c(c1)C1CN(C)CCC1N2S(=O)(=O)c1cccc(F)c1 (centres undefined) | -12.8 |  |
| COc1ccc(CCN2C(=O)c3oc4cc(C)cc(C)c4c(=O)c3C2c2ccccc2F)cc1OC (centres undefined) | -10.7 |  |
| Cc1ccc(C)c(Cn2c(CCCNC(=O)C3CCCCC3)nc3ccccc32)c1 | -1.01 |  |
| COc1ccc(-c2nn3c(=O)cc(CN4CCN(C(=O)c5ccc(OC)c(OC)c5)CC4)nc3s2)cc1 | -11.7 |  |
| COc1ccc(-c2cc(C(=O)NCc3cc(OC)c(OC)c(OC)c3)[nH]n2)cc1 | 9.66 |  |
| O=C(N/N=C/c1ccccn1)C12CC3CC(CC(C3)C1)C2 | 6.29 |  |
| CCOc1ccccc1C(=O)NC1(C(F)(F)F)NC(=O)N(CCc2ccc(OC)c(OC)c2)C1=O (centres undefined) | -25.4 |  |
| Cc1cc(C)cc(NS(=O)(=O)c2ccc3[nH]cc(C(=O)N4CCCCC4)c(=O)c3c2)c1 | -28.7 |  |
| CCc1nnc(SCC(=O)Nc2cc(OC)ccc2OC)nc1CC | -0.649 |  |
